From PubChem BioAssay
Shown are actives, neighbours in structure and some others; about 3.4% of the full set was active somewhere.
GalR3 antagonist: blocks the human galanin receptor 3; O60755; HEK293 GalR3-CNG cAMP membrane potential fluorescence; galR3 body fused to GalR1 C-terminus; inhibition, % at 3 µM; actives 0.44% (n = 360,000); AID 651719;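 active means inhibition above the screen-wide average plus 3 SD, cut at about 13% in these data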;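 further: forskolin and galanin both at EC90 stimulate the cells; cAMP rise reported by CNG channel membrane potential dye signal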
Target sequence (O60755 1-299 limits assumed): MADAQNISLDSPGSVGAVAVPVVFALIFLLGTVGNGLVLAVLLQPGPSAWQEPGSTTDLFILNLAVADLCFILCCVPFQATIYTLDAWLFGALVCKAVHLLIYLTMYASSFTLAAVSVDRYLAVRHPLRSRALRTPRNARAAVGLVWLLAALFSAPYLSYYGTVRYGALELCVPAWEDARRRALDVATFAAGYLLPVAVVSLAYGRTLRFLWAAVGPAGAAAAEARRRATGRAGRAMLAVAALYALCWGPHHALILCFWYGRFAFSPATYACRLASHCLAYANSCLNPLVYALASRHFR
SMARCA2 act: activators of SMARCA2 function; MG213 cells, MMTV-luciferase reporter, dexamethasone, overnight; activation, % at 9.1 µM; actives 1% (n = 370,000); AID 652017; in the data active means activation above about 7.8%
FXN GAA850 act: frataxin GAA850 promoter activation | HEK293 lucGAA850 FXN promoter luciferase reporter, 24 h; percent of 10 µM SAHA response | activation, % at 6 µM | actives 0.56% (n = 360,000) | AID 540364;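 active means activation above the average of all compounds screened plus 3 SD, cutoff fixed separately per campaign, cut at about 7.5% in these data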
Cardio protect: myocardial damage modulation in H9c2 cells. H9c2 cardiomyocytes, H2O2 injury protection, ATPLite, 2 h. protection from H2O2 cell death, % at 20 µM. actives 0.63% (n = 360,000). AID 588492;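 active means compounds giving at least 50% protection of heart cells from peroxide-induced death in the single-dose screen, raw or plate-pattern-corrected value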
Gli-Sufu block: Gli-Sufu pathway antagonism; Sufu-KO-LIGHT fibroblasts, Gli luciferase reporter luminescence; inhibition, % at 5 µM; actives 0.74% (n = 340,000); AID 588413;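 active means inhibition above about 55%, limit read from the data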
NR2F2 inh: blocks human COUP-TFII nuclear receptor | P24468 | HEK293T NGFI-A luciferase reporter, luminescence | actives 0.7% (n = 370,000) | inhibition, % at 8.6 µM;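 active means inhibition above a per-plate cutoff, mean inhibition of test wells between control levels plus 3 SD, cut at about 38% in these data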;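 further: cells cotransfected with COUP-TFII expression vector driving the NGFI-A reporter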
SMARCA2 act conf: confirmation of SMARCA2 (BRM) function activators. shares compounds with SMARCA2 act. MG213 cells, MMTV-luciferase with dexamethasone, luminescence, overnight; MG213 cells expressing E1A, Rb sequestered; DMSO wells 0%, reference activator 100%. activation, % at 9.1 µM. actives 30% (n = 3,500). AID 652260;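 active means activation above its plate's cutoff, the mean activation of tested wells plus 3 SD, cut at about 7.9% in these data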
GAL4-VP16 Luc: counter-screen for SMARCA2 activators: GAL4-VP16 luciferase reporter activation; activation, % at 9.1 µM; HEK293 GAL4-VP16 pG5luc reporter, luciferase luminescence; scaled: DMSO wells 0%, SAHA wells 100%; shares compounds with SMARCA2 act; actives 41% (n = 3,500);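 active means activation above the solvent-only control well mean plus 3 SD, averaged across control plates, cut at about 5.2% in these data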
A number is an active result; n = inactive; x = not tested or not shown.

SMILES	GalR3 antagonist	SMARCA2 act	FXN GAA850 act	Cardio protect	Gli-Sufu block	NR2F2 inh	SMARCA2 act conf	GAL4-VP16 Luc
Cc1ccc(Cc2cnc(NC(=O)C3CCCO3)s2)cc1 (centres undefined)	n	8.8	n	n	n	n	10.5	7.9
Cc1ccccc1CN1CCCCC(NC(=O)Nc2cccc(F)c2)C1=O (centres undefined)	x	n	x	x	x	n	x	x
O=C(Nc1ccc(-c2nnc3n2CCCCC3)cc1)c1cc2ccccc2o1	n	n	n	n	n	n	x	x
CN(C(=O)c1cc(COc2c(F)cccc2F)on1)C1CCOC1 (centres undefined)	n	n	n	n	n	n	x	x
CC(=O)Nc1ccc2c(=O)n(-c3ccccc3)sc2c1	n	9.8	n	n	x	n	n	n
Cc1ccc(C)c(NC(=O)CN(C)C(=O)c2cccc(S(=O)(=O)N3CCCC3)c2)c1	n	n	n	n	n	n	x	x
COC(=O)[C@@]12C[C@@H](CC(=O)N3CCSCC3)C(=O)N(Cc3ccc4c(c3)OCO4)C1=CCC(C)(C)C2	n	n	x	x	x	n	x	x
Cc1cc(N2CCOCC2)nc2ccc(NC(=O)CCC(=O)N3CCN(c4ccccc4)CC3)cc12	n	8.2	n	n	n	n	n	5.4
Cc1cccc(OCCN2C(=O)c3ccccc3C2=O)c1	n	9.6	n	n	n	n	n	n
c1ccc(-n2cnnc2SCc2cn3ccsc3n2)cc1	n	n	n	n	n	n	x	x
COc1ccc(N=Nc2[nH]c3ccc(C)cc3c2O)cc1	n	n	n	n	n	n	x	x
COC1(OC)N=C(NC(=O)Nc2ccccc2)C2(C#N)C(c3ccccc3)C12C#N (centres undefined)	x	x	n	n	n	x	x	x
CCn1c(=O)[nH]n(C/C(C)=C\c2c[n+](Cc3ccc4c(c3)OCO4)c(N)[nH]2)c1=O	x	x	x	x	x	n	x	x
COc1ccc(C(=O)OCCCN(C)C2CN(Cc3cn(Cc4ccccc4Cl)nn3)S(=O)(=O)C2)cc1OC (centres undefined)	x	n	x	x	x	n	x	x
CC(c1ccccc1)n1cc(C(=O)N2CCCN(Cc3ccccc3)CC2)nn1 (centres undefined)	x	n	x	x	x	n	x	x
O=C(COc1ccc(F)cc1)N1CCC(c2ccccc2)C1 (centres undefined)	n	8.4	n	n	n	n	n	7.9
O=C(/C=C/Nc1ccc(Br)cc1F)c1ccccc1	n	n	n	n	n	n	x	x
S=c1[nH]ccn1Cc1ccccc1	n	8.9	n	n	n	n	n	n
CCCCN1CC(N2CCN(CCO)CC2)CS1(=O)=O (centres undefined)	n	n	x	n	x	n	x	x
COc1cccc(C(=O)Nc2cc(=O)n(C)c(=O)n2C)c1OC	n	8.3	n	n	n	n	n	n
CCCc1nc(-c2cc3ccc(C)cc3[nH]c2=O)no1	n	9.2	n	n	n	n	n	n
CCN(CC(=O)Nc1ccc(S(=O)(=O)N2CCCC2)cc1)CC(=O)Nc1ccccc1C(F)(F)F	n	n	n	n	n	n	x	x
Cc1ccc2cc(CCNC(=O)c3cccs3)c(=O)[nH]c2c1	n	8.1	n	n	n	n	n	8.3
CC(C)(C)CC(=O)O/N=C(\N)c1ccccn1	n	11	n	n	x	n	8.8	n
CC1(c2nnnn2-c2ccc3ccccc3c2)CSCC(=O)N1C1CC1 (centres undefined)	x	n	x	x	x	n	x	x
SMILES	GalR3 antagonist	SMARCA2 act	FXN GAA850 act	Cardio protect	Gli-Sufu block	NR2F2 inh	SMARCA2 act conf	GAL4-VP16 Luc
CCOC(=O)c1csc(Nc2nc3ccc(F)cc3s2)n1	n	11	n	n	n	n	n	20
Cc1cc(N/N=C/c2ccc(Cl)cc2Cl)nc(NCc2ccccc2)n1	n	n	n	n	n	n	x	x
Cc1ccc(S(=O)(=O)N(C)[C@H]2C[C@H]3c4cc(-c5ccccc5C)ccc4CCN3C[C@H]2[C@H](C)O)cc1	x	n	x	x	x	n	x	x
Cc1[nH]c(C)c(S(=O)(=O)NCc2ccc(N(C)C)cc2)c1C(=O)N1CCCC1	n	n	n	n	n	n	x	x
COc1ccc(CCN(Cc2cccs2)S(=O)(=O)c2ccc(S(=O)(=O)N(C)C3CCCCC3)cc2)cc1OC	n	n	n	n	n	n	x	x
O=C(Nc1ccc(-c2cn3c(n2)SCC3)cc1)c1ccco1	n	14	n	n	n	n	n	10
Cc1ccc(S(=O)(=O)/N=C2\C=C(Nc3cccc(C(=O)O)c3)C(=O)c3ccccc32)cc1	n	n	n	n	n	n	x	x
CCc1ccccc1N=Nc1c(N)[nH]n(-c2ccccc2)c1=O	x	10.4	x	x	x	n	8.1	6.0
Cc1cccc(NC(=O)CCc2ccccc2)c1	n	9.2	n	n	n	n	n	n
CCc1cc(=O)oc2cc(OCC(=O)NCCCN3CCOCC3)c(Cl)cc12	n	8.4	n	n	n	n	n	n
CCOC(=O)N1Cc2cc3ccccc3nc2C1	n	8.9	n	n	x	n	n	10.4
COC(=O)C[C@H]1CC[C@@H]2[C@H](COc3ccc(NC(=O)c4cccc(Cl)c4)cc3C(=O)N2C)O1	x	n	x	x	x	n	x	x
Cc1ccc(NC2CCCN(C(=O)c3ccc(C)c(N4CCNC4=O)c3)C2)cc1C (centres undefined)	x	x	n	n	n	x	x	x
O=C(c1ccc(Cl)c(S(=O)(=O)N2CCCCCC2)c1)N1CCCCC1	n	n	n	n	n	n	x	x
Cc1ccc(C2(C)NC(=O)N(CC(=O)NNC(=O)c3ccoc3C)C2=O)cc1 (centres undefined)	n	n	n	n	n	n	x	x
O=C(CSc1ccccc1)Nc1nnc(C2CC2)s1	n	n	n	n	n	n	x	x
CCOc1ccc(Nc2nc(N)c([N+](=O)[O-])c(N3CCN(CC)CC3)n2)cc1	n	12	n	n	n	n	n	n
COc1cc(C)ccc1OCc1cc(C(=O)N2CCN(C)C[C@@H]2c2ccccc2)no1	n	8.7	n	n	n	n	n	n
Oc1ccc(-c2nccc(-c3ccccn3)n2)cc1	n	10	n	n	n	n	n	8.1
Cc1ccc2nc(-c3ccc(SCC(=O)Nc4ccc5c(c4)OCCO5)nc3)[nH]c2c1	n	9.8	n	n	n	n	n	19.4
COc1ccc2c(c1)CC/C(=C\c1ccc(C)o1)C2=O	n	11	n	n	n	n	18	14
O=c1c2c(nc3cc(-c4ccc(F)cc4)[nH]n13)CCC2	n	12	n	n	n	n	13	12
Cc1cccc(CN2CCN(C3CN(Cc4cn(Cc5ccccc5C(F)(F)F)nn4)S(=O)(=O)C3)CC2)c1 (centres undefined)	n	n	x	n	x	n	x	x
COc1ccc(Cc2c(-c3ccccc3)nc3ccc(Cl)cn23)c(C)c1	n	n	x	n	x	n	x	x
CC(=O)COc1ccc2cc(-c3ccccc3)c(=O)oc2c1	n	n	n	n	n	n	x	x
